# Source: PubChem BioAssay
# ID4 SMM – ID4 (human) binding | P47928 | small molecule microarray, Flag-ID4 binding, fluorescence F/B | calls only | actives 1.2% (n = 31,000) | AID 624137; call rule not given here;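 also: a binder raises fluorescence above local background on the spot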
# Target sequence (P47928 whole entry, looked up): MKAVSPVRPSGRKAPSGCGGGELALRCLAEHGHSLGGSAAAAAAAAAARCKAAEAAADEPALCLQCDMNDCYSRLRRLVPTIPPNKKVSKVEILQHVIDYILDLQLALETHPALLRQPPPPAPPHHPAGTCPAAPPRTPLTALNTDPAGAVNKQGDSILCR
# p53 PUMA act – re-activators of the mutant p53 pathway | SW480 PUMA-promoter luciferase, p53 mutant reactivation | activation, % at 9.98 µM | actives 1.5% (n = 28,000); in the data active = activation above about 52%; inconclusive = no clear call, values can overlap the other calls
# * = called active by the depositor; i = inactive; ? = inconclusive; nt = no result given; + = active, no number. Hits are enriched below; roughly 2.2% of the tested compounds scored in any of these assays.
SMILES,ID4 SMM,p53 PUMA act
Cc1cc(OCC(=O)Nc2ccccc2[N+](=O)[O-])ccc1Cl,i,86*
CCCn1nnc(NC(=O)C(C)Oc2ccc(Cl)cc2Cl)n1 (stereo not given),i,-3
Cc1nonc1OCCNc1cc(N2CCOCC2)ccc1[N+](=O)[O-],i,20
C[C@H](CO)N1C[C@H](C)[C@@H](CN(C)C(=O)Nc2cc(F)ccc2F)Oc2cc(C#CC3CCCC3)ccc2S1(=O)=O,i,nt
Cc1ccc2nc(-c3ccc(NC(=O)C(C)Oc4ccc5c(C)cc(=O)oc5c4)cc3)sc2c1 (stereo not given),i,77*
C[C@@H]1CCCCO[C@H](CN(C)C(=O)Cc2ccccc2)[C@H](C)CN([C@@H](C)CO)C(=O)c2cc(NC(=O)c3ccncc3)ccc2O1,i,-3
N#Cc1ccc(NC(=O)CCN2C(=O)c3ccccc3C2=O)cc1,i,39
CC1(C)CC(=O)c2c(O)cc(OCC(=O)c3ccc(-c4ccccc4)cc3)cc2O1,i,-19
Cc1ccc(NC(=O)COc2ccc(Cl)cc2Cl)c([N+](=O)[O-])c1,i,-60
COc1ccccc1NC(=O)COc1ccc(Br)cc1CO,i,37
C[C@H]1CN([C@@H](C)CO)S(=O)(=O)c2ccc(-c3ccc(C#N)cc3)cc2O[C@H]1CN(C)C(=O)Nc1cc(F)ccc1F,+,-24
CS(=O)(=O)N(CC(=O)Nc1ccc2ccccc2c1)c1ccc(Cl)cc1Cl,i,10
Cc1nonc1OCCNc1cc(N2CCCC2)ccc1[N+](=O)[O-],i,89*
Cc1cc(Cl)cc(Cl)c1OCC(=O)Nc1ccccc1[N+](=O)[O-],i,10
O=C(CCN1C(=O)c2ccccc2C1=O)Nc1ccc(-c2nc3ccccc3[nH]2)cc1,i,20
O=C(COc1ccc([N+](=O)[O-])cc1)Nc1ccc(-c2nc3ccccc3o2)cc1,i,26
O=C(Nc1sc2c(c1C(=O)NCc1ccco1)CCCC2)c1ccccc1[N+](=O)[O-],i,-1
O=C(CN(C1CCCCC1)S(=O)(=O)c1ccc(F)cc1)Nc1cc(Cl)ccc1Cl,i,-3
COc1ccc2c(c1OC)OC[C@@H](c1ccc(OC)c(OC)c1OC)C2,i,nt
COc1ccc(CN2CCN(Cc3cccc(OC)c3OC)CC2)c(OC)c1,i,6
CNc1nc(Oc2ccc(=O)[nH]n2)nc(N2CCOCC2)n1,i,10
O=c1[nH]c2ccccc2c(=O)n1CCCO,i,13
Cc1c(C(=O)C2C(=O)C(=O)N(Cc3cccnc3)C2c2ccc(F)cc2)cnn1-c1ccccc1 (stereo not given),i,6
CCc1ccc(CCC(=O)Nc2ccc(I)cc2)o1,i,13
O=c1c2c(nc3nc(NCc4cccc([N+](=O)[O-])c4)[nH]n13)CCC2,i,0
SMILES,ID4 SMM,p53 PUMA act
Cc1ccc(OCC(=O)Oc2cccc(NC3=NS(=O)(=O)c4ccccc43)c2)cc1,i,5
C[C@@H]1CN([C@@H](C)CO)C(=O)c2cc(NC(=O)CCCN(C)C)ccc2O[C@@H](C)CCCCO[C@@H]1CN(C)S(=O)(=O)c1cn(C)cn1,+,3
COc1cccc(-c2ccc3c(c2)O[C@H](CN(C)C(C)=O)[C@@H](C)CN([C@@H](C)CO)S3(=O)=O)c1,nt,-3
O=C(COc1ccc(Cl)cc1CO)Nc1ccc(F)cc1,i,69*
Cc1cc(C)c2c(CC(=O)N(CC#N)CC#N)coc2c1,i,-15
Cc1cc(Br)c2c(c1)C(O)(CC(=O)c1ccco1)C(=O)N2C (stereo not given),i,-11
C[C@@H]1O[C@@H](OC[C@H]2O[C@@H](OCCc3ccc(O)c(O)c3)[C@H](O)[C@@H](O)[C@@H]2OC(=O)/C=C/c2ccc(O)c(O)c2)[C@H](O)[C@H](O)[C@H]1O,i,nt
CSc1ccc(C2C(C(=O)c3sc(C)nc3C)C(=O)C(=O)N2Cc2cccnc2)cc1 (stereo not given),+,28
Cc1ccccc1-c1nc2cc(NC(=O)COc3ccc(Cl)cc3)ccc2o1,i,71*
Cc1ccc(OCC(=O)Nc2cccc(-c3nnc(-c4ccccc4)o3)c2)cc1,i,119*
Cc1ccc(OCCCSc2nc(C)cc(=O)[nH]2)c(I)c1,i,19
COC(=O)c1c(=O)n(O)c2cc(Cl)c(Cl)cc2[n+]1[O-],i,-1
Cc1ccc(NC(=O)COc2ccc(CO)cc2Br)cc1,i,-19
COC(=O)c1ccn(COc2ccccc2Cl)n1,i,33
Cc1ccc(NS(=O)(=O)c2cccc(C(=O)Nc3ccccc3C(=O)O)c2)cc1,+,3
CN(CC(=O)Nc1ccccc1-c1ccccc1)S(=O)(=O)c1ccc2ccccc2c1,i,2
O=C(COc1ccccc1CO)Nc1ccccc1,i,77*
COc1ccc([N+](=O)[O-])cc1NC(=O)c1cc(-c2ccccn2)nc2ccc(C)cc12,i,-47
CNC[C@@H]1Oc2c(NC(=O)c3ccc(-c4nccs4)cc3)cccc2C(=O)N([C@H](C)CO)C[C@@H]1C,i,1
C[C@@H]1CN([C@@H](C)CO)C(=O)c2cc(NC(=O)c3ccncc3)ccc2O[C@@H](C)CCCCO[C@H]1CN(C)C(=O)Cc1ccccc1,+,3
O=C(Nc1cccc(Cn2cccn2)c1)c1cc(-c2ccccc2)nc2ccccc12,i,-9
COc1ccccc1NC(=O)Cn1nnc(-c2ccc(C(F)(F)F)cc2)n1,i,0
O=C(COc1ccc([N+](=O)[O-])cc1)Nc1ccc2oc(-c3cccc(Cl)c3)nc2c1,i,12
CC(C)C(C(=O)OC1CSCC1NC(=O)c1ccccc1)N1C(=O)c2ccccc2C1=O (stereo not given),i,-2
Cc1cccc(OCC(=O)Nc2c[nH]c(=O)[nH]c2=O)c1C,i,-4
SMILES,ID4 SMM,p53 PUMA act
CCN(CC(=O)Nc1ccc2c(c1)OCCO2)S(=O)(=O)c1ccc2ccccc2c1,i,14
O=C(c1ccc(F)cc1)C1CCN(CCn2c(=O)[nH]c3ccccc3c2=O)CC1,+,nt
CC(C(=O)Nc1cccc2ccccc12)N(c1ccc(Cl)cc1)S(C)(=O)=O (stereo not given),i,1
Cc1ccc(S(=O)(=O)Nc2c(C)[nH]c(=O)[nH]c2=O)cc1C,+,10
Cc1[nH]c(=S)[nH]c(=O)c1Cc1ccc(C(=O)O)o1,+,0
Cc1cc(=O)oc2cc(NC(=S)NCCCN3CCCC3=O)ccc12,i,39
O=C(CC1CCOCC1)Nc1ccc(I)cc1,i,63*
O=C(COc1ccccc1)NC(=S)Nc1cccc(NC(=O)c2ccccc2Cl)c1,i,-12
C[C@@H]1CCCCO[C@@H](CN(C)S(=O)(=O)c2cccs2)[C@@H](C)CN([C@@H](C)CO)C(=O)c2cc(NC(=O)CCCN(C)C)ccc2O1,+,7
COc1ccc(NC(=O)COc2ccccc2CO)cc1,i,25
Cc1ccc(C(C)C)c(OC(=O)CS(=O)c2ccc(C(F)(F)F)cc2[N+](=O)[O-])c1 (stereo not given),i,-1
CC(C)C12CC1C(C)(O[C@@H]1O[C@H](CO)[C@@H](O)[C@H](O)[C@H]1O)CC2=O (stereo not given in full),i,nt
CCOC(=O)c1cc(NC(=O)CN2C(=O)COc3ccc(Cl)cc32)ccc1Cl,i,6
Cc1ccc(-c2nc3ccccc3o2)cc1NC(=O)COc1ccccc1,i,-11
Cc1cccnc1NC(=S)Nc1ccc(S(N)(=O)=O)cc1,i,66*
C/C=C/c1ccc2c(c1)O[C@H](CN(C)S(=O)(=O)c1ccccc1OC)[C@H](C)CN([C@@H](C)CO)S2(=O)=O,+,-9
O=C(O)c1ccc(CSc2n[nH]c(-c3ccco3)n2)cc1,+,-15
C/C=C/c1ccc2c(c1)O[C@H](CN(C)S(=O)(=O)c1ccc(F)cc1)[C@H](C)CN([C@H](C)CO)S2(=O)=O,i,-13
